# Tests used:
# Conditions in all cases: concentration: 1 μM, replicates: in singlicate; n = 1
# AKT3 = system: AKT3
# ALK = system: ALK
# AMPK-alpha1 = system: T1, AMPK-alpha1
# T1 construct: gene PRKAA1
# AMPK-alpha2 = system: T2, AMPK-alpha2
# T2 construct: gene PRKAA2
# ANKK1 = system: ANKK1
# ARK5 = system: T3, ARK5
# T3 construct: gene NUAK1
# ASK1 = system: T4, ASK1
# T4 construct: gene MAP3K5
# ASK2 = system: T5, ASK2
# T5 construct: gene MAP3K6
# AURKA = system: AURKA
# AURKB = system: AURKB
# AURKC = system: AURKC
# AXL = system: AXL
# BIKE = system: T6, BIKE
# T6 construct: gene BMP2K
# BLK = system: BLK
# BMPR1A = system: BMPR1A
# BMPR1B = system: BMPR1B
# BMPR2 = system: BMPR2
# BMX = system: BMX
# BRAF = system: BRAF
# BRK = system: T7, BRK
# T7 construct: gene PTK6
# 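Also: KINOMEscan kinase panel screen.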
Compound,%Inh (AKT3) [%],%Inh (ALK) [%],%Inh (AMPK-alpha1) [%],%Inh (AMPK-alpha2) [%],%Inh (ANKK1) [%],%Inh (ARK5) [%],%Inh (ASK1) [%],%Inh (ASK2) [%],%Inh (AURKA) [%],%Inh (AURKB) [%],%Inh (AURKC) [%],%Inh (AXL) [%],%Inh (BIKE) [%],%Inh (BLK) [%],%Inh (BMPR1A) [%],%Inh (BMPR1B) [%],%Inh (BMPR2) [%],%Inh (BMX) [%],%Inh (BRAF) [%],%Inh (BRK) [%]
CN1CCC(n2cnc(-c3ccc(F)cc3)c2-c2ccnc(NC3CCNCC3)n2)CC1 [SB-229482],32,22,0,12,0,0,0,0,34,40,0,48,0,10,6,0,1,0,0,0
Nc1n[nH]c2nnc(-c3ccccc3)cc12 [SB-517389],0,29,0,16,0,1,61,0,13,32,0,0,0,0,4,0,0,0,0,20
CCn1c(-c2ccncc2)nc2cnccc21 [SB-735216],0,6,0,5,21,8,0,20,7,29,0,24,8,0,4,0,24,17,19,3
Cn1ccc2ncnc(Oc3ccc(NC(=O)Nc4cccnc4)c(Cl)c3)c21,0,0,4,9,0,3,5,0,18,47,0,7,0,8,0,0,7,0,0,0
Cc1cc(N2CCC(NS(=O)(=O)c3ccc(F)cc3)CC2)nc(Nc2cccc(C#N)c2)n1.O=C(O)C(F)(F)F [GSK1653537],0,7,0,20,3,15,0,3,0,0,18,7,21,25,0,0,0,14,0,21
CC(C)N1CCC(n2cnc(-c3ccc(F)cc3)c2-c2ccnc(N)n2)CC1 [SB-223132],0,12,0,11,0,0,1,0,0,0,51,5,32,2,10,0,0,9,0,5
CN1c2ccc(-c3ccc(C(=O)NCCO)cc3)cc2-c2[nH]ncc2S1(=O)=O,12,44,16,0,0,0,34,3,0,37,9,17,10,26,19,16,0,13,19,0
Cn1cc(-c2ccc3c(c2)CCN3C(=O)Cc2cccc(C(F)(F)F)c2)c2c(N)ncnc21 [GSK2606414],53,1,0,13,16,13,0,10,30,32,29,41,26,36,0,0,0,2,12,3
Fc1ccc(Nc2nccc(-c3c(-c4ccc(Cl)cc4)nn4ncccc34)n2)cc1F [GW829058],15,43,17,0,10,0,2,26,32,27,0,1,0,0,18,18,32,5,37,6
Nc1nccc2scc(-c3ccc4c(c3)CCN4C(=O)Cc3cc(F)ccc3F)c12 [GSK2587663],0,8,0,11,1,0,6,13,0,8,35,41,10,54,0,0,0,23,3,32

# Reference: paper PMC5540273 (PLoS ONE, 2017)
